Assay [1] in a line: Primary qHTS for Huh7 cytotoxicity: counterscreen for inhibitors of MERS-S pseudotyped particle cell entry (AID 1479147). As to activity change, negative = cytotoxicity: % is scaled to controls: 0 for no effect and ±100 for the full control effect. Conditions: outcome: dose series up to 57.1 µM unless noted. (In qHTS, concentration-response curves come from the screen itself.)
Assay [2] is described as follows: Primary qHTS for inhibitors of MERS-S pseudo-typed particle cell entry (AID 1479149). Also: nearly all actives have a fitted effect of over 60% in size. As to activity change, negative = inhibition: % is scaled to controls: 0 for no effect and ±100 for the full control effect. The note with it: outcome: dose series up to 57.1 µM unless noted.
A short description of assay [3]: Primary qHTS for Vero E6 cytotoxicity: counterscreen for inhibitors of SARS-S pseudo-typed particle cell entry (AID 1479150). As to activity change, negative = cytotoxicity: % is scaled to controls: 0 for no effect and ±100 for the full control effect. The note with it: outcome: dose series up to 57.1 µM unless noted.
Assay [4] can be described thus: Cytotoxicity counterscreen for inhibitors of SARS-CoV-2 cell entry (AID 1645845). Also: nearly all actives have a fitted effect of over 50% in size. As to activity change, negative = cytotoxicity: % is scaled to controls: 0 for no effect and ±100 for the full control effect. Conditions: outcome: dose series up to 57.1 µM unless noted. In a few lines: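 Expi293F/hACE2 cells seeded overnight; cpd pin-transferred in DMSO, 1 h preincubation, + media, 48 h 37 C 5% CO2; ATPLite 1step luminescence; normalized to cells and no cells.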
In general terms: The purpose of a counterscreen is to sort out artefacts and off-target activity.

Assay [5] can be described thus: Primary qHTS to identify inhibitors of SARS-CoV-2 cell entry (AID 1645846). Also: nearly all actives have a fitted effect of over 45% in size. Also: potency is read from the fitted curve at half-maximal effect. The note with it: SARS-CoV-2 pseudovirus cell entry assay, luminescence; activity change, negative = inhibition: at 57.1 µM (top of the series) unless noted. An outline of the steps: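 Using luciferase-reporting pseudoviruses carrying Wuhan-Hu-1 spike, the screen tracks entry into stably ACE2-expressing cells over 48 hr. Activity is expressed relative to spike particles versus particles lacking any fusion protein.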

Inconclusive results are not listed. The source made the active and inactive calls. Calls follow the shape of the full dose curve.

Consider `C[N@+]12CCCC[C@@H]1CCC(=C(c1cccs1)c1cccs1)C2`, for which the Potency result in assay [1], in assay [2], in assay [3] and in assay [4] was “inactive” throughout. The activity change, negative = inhibition in assay [5] was -20.7%.
For the compound `CCN(CC)CCS(=O)(=O)[C@@H]1CCN2C(=O)c3coc(n3)CC(=O)C[C@H](O)/C=C(C)/C=C/CNC(=O)/C=C/[C@@H](C)[C@@H](C(C)C)OC(=O)[C@@H]12`, the Potency entry in assay [1], in assay [2], in assay [3] and in assay [4] was “inactive” in each case. Also, the activity change, negative = inhibition in assay [5] is -29%.
As for `CCCCCCCCCCCCCCCCCC(=O)OCCO`, the Potency entry in assay [1], in assay [2], in assay [3] and in assay [4] was “inactive” in each case. For the same compound, in assay [5], the activity change, negative = inhibition was -12.3%.
For the compound `Cc1[nH]cnc1C[C@H]1CCc2c(C)c3ccccc3n2C1=O`, the Potency result in assay [1], in assay [2], in assay [3] and in assay [4] was “inactive” each time. Besides, the activity change, negative = inhibition in assay [5] is -26.5%.
For `CC#CCC(C)[C@H](O)/C=C/[C@@H]1[C@H]2c3cccc(CCCC(=O)O)c3O[C@H]2C[C@H]1O` (stereo not given in full), the Potency entry in assay [1], in assay [2], in assay [3] and in assay [4] was “inactive” each time. In addition, the activity change, negative = inhibition in assay [5] is -5.27%.
Consider `CCCCC(F)(F)C1(O)CCC2C(CC(=O)C2CCCCCCC(=O)O)O1` (stereo not given), for which the Potency result in assay [1], in assay [2], in assay [3], in assay [4] and in assay [5] was “inactive” each time.
Consider `C[C@]12C=CC(=O)C=C1CC[C@@H]1[C@@H]2[C@@H](O)C[C@@]2(C)[C@H]1CC[C@]2(O)C(=O)COP(=O)(O)O`, for which the results for the activity change, negative = cytotoxicity in assay [1], in assay [3] and in assay [4] were -13.3% [at 11.4 µM] (inactive), -2.88% [at 11.4 µM] (inactive) and -0.915% [at 11.3 µM] (inactive), respectively. Moreover, the results for the activity change, negative = inhibition in assay [2] and in assay [5] were -22% [at 11.4 µM] (inactive) and -19.2% [at 11.3 µM], respectively.
On to `CNc1ncc(-c2ccc3c(=O)c(C(=O)O)cn(C4CC4)c3c2C)cc1C`, for which the Potency result in assay [1], in assay [2], in assay [3] and in assay [4] was “inactive” each time. Also, in assay [5], the activity change, negative = inhibition is -15.2% [at 19 µM].
For the compound `OCCCNc1ccccc1`, the Potency entry in assay [1], in assay [2], in assay [3] and in assay [4] was “inactive” in each case. Besides, the activity change, negative = inhibition in assay [5] was -22.3%.
As for `CO/N=C(/C(=O)N[C@@H]1C(=O)N2C(C(=O)O)=C(CSC(=O)c3ccco3)CS[C@H]12)c1csc(N)n1`, the Potency result in assay [1], in assay [2], in assay [3] and in assay [4] was “inactive” throughout. The activity change, negative = inhibition in assay [5] was -26.3%.
Turning to `CC[C@H](C)C1NC(=O)[C@H](Cc2ccc(O)cc2)NC(=O)[C@@H](N)CSSC[C@@H](C(=O)N2CCC[C@H]2C(=O)N[C@@H](CC(C)C)C(=O)NCC(N)=O)NC(=O)[C@H](CC(N)=O)NC(=O)[C@H](CCC(N)=O)NC1=O` (stereo not given in full), the Potency entry in assay [1], in assay [2], in assay [3] and in assay [4] was “inactive” in each case. Also, the activity change, negative = inhibition in assay [5] was -27.2%.
`CCOc1cc(C(CS(C)(=O)=O)N2C(=O)c3cccc(NC(C)=O)c3C2=O)ccc1OC` (stereo not given): the Potency result in assay [1], in assay [2], in assay [3] and in assay [4] was “inactive” each time. The activity change, negative = inhibition in assay [5] is -21.8%.
Turning to `Cc1ccc([C@@H]2O[C@H](CO)[C@@H](O)[C@H](O)[C@H]2O)cc1Cc1ccc(-c2ccc(F)cc2)s1`, the Potency entry in assay [1], in assay [2], in assay [3] and in assay [4] was “inactive” each time. The Potency in assay [5] is 17.8 µM (active).
`O=P(O)(O)OC1C(OP(=O)(O)O)C(OP(=O)(O)O)C(OP(=O)(O)O)C(OP(=O)(O)O)C1OP(=O)(O)O` (stereo not given): the Potency entry in assay [1], in assay [2], in assay [3] and in assay [4] was “inactive” each time. In assay [5], the activity change, negative = inhibition is -23.6%.
Turning to `CN1CCN(C2=Nc3ccccc3Cc3ccccc32)CC1`, the Potency entry in assay [1], in assay [2], in assay [3] and in assay [4] was “inactive” in each case. In addition, in assay [5], the activity change, negative = inhibition was -23.9%.
Consider `CCCOc1cc(N)ccc1C(=O)OCCN(CC)CC`, for which the Potency entry in assay [1], in assay [2], in assay [3] and in assay [4] was “inactive” each time. In addition, the activity change, negative = inhibition in assay [5] was -10.9%.
As to `CC1CCC(C(C)C)C(OC(=O)c2ccccc2O)C1` (stereo not given), the Potency entry in assay [1], in assay [2], in assay [3], in assay [4] and in assay [5] was “inactive” throughout.
Consider `CCC(=O)O[C@@H]1CC(=O)O[C@H](C)C/C=C/C=C/[C@@H](O)[C@H](C)C[C@H](CC=O)[C@H](OC2O[C@H](C)[C@@H](O[C@H]3C[C@@](C)(O)[C@@H](OC(=O)CC)[C@H](C)O3)[C@H](N(C)C)[C@H]2O)[C@H]1OC` (stereo not given in full), for which the Potency entry in assay [1], in assay [2], in assay [3] and in assay [4] was “inactive” each time. Also, the activity change, negative = inhibition in assay [5] was -26.3%.
As for `O=C(O)c1cc(=O)c2c3nc4ccccc4oc-3cc(=O)c2[nH]1`, the Potency result in assay [1], in assay [2], in assay [3] and in assay [4] was “inactive” in each case. The activity change, negative = inhibition in assay [5] was -16.2%.
As for `NC(=O)c1ccc[n+]([C@@H]2O[C@H](COP(=O)([O-])OP(=O)(O)OC[C@H]3O[C@@H](n4cnc5c(N)ncnc54)[C@H](O)[C@@H]3O)[C@@H](O)[C@H]2O)c1`, the Potency result in assay [1], in assay [2], in assay [3] and in assay [4] was “inactive” in each case. Further, the activity change, negative = inhibition in assay [5] is -19.8%.
Regarding `CCCC1CC(C(=O)NC(C(C)Cl)C2OC(SC)C(OP(=O)(O)O)C(O)C2O)N(C)C1` (stereo not given), the Potency result in assay [1], in assay [2], in assay [3] and in assay [4] was “inactive” throughout. For the same compound, in assay [5], the activity change, negative = inhibition is -28.7% [at 27.1 µM].
As for `CCC[C@@H]1C[C@@H](C(=O)N[C@@H](C2O[C@H](SC)[C@H](O)[C@@H](O)[C@H]2O)[C@H](C)Cl)N(C)C1` (stereo not given in full), the Potency result in assay [1], in assay [2], in assay [3], in assay [4] and in assay [5] was “inactive” throughout.
On to `CCCCCC(O)/C=C/[C@@H]1C(CCCCCCC(=O)O)C(=O)C[C@@H]1O` (stereo not given in full), for which the Potency entry in assay [1], in assay [2], in assay [3] and in assay [4] was “inactive” in each case. Besides, the activity change, negative = inhibition in assay [5] is -20.3%.
Turning to `CC(C)CC(NC(=O)CNC(=O)C(Cc1ccc(O)cc1)NC(=O)C(CO)NC(=O)C(Cc1c[nH]c2ccccc12)NC(=O)C(Cc1cnc[nH]1)NC(=O)C1CCC(=O)N1)C(=O)NC(CCCN=C(N)N)C(=O)N1CCCC1C(=O)NCC(N)=O` (stereo not given), the Potency entry in assay [1], in assay [2], in assay [3] and in assay [4] was “inactive” throughout. The activity change, negative = inhibition in assay [5] is -25.2%.

The values above are taken from PubChem BioAssay (NCATS).
